Tests used:
HCI01 = cells of a triple-negative basal-like breast cancer xenograft; test: cell viability of combination (% of vehicle); higher = less cytotoxic; conditions: 1 µM; 72 h; partner dose: 10 nM
Protocol: (§1)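 PDX cells were treated for 72 h with each drug at 1 µM plus afatinib (10 nM; 1 µM for WHIM30). Luciferase viability is expressed as percent of vehicle.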

WHIM2 = cells of a triple-negative basal-like breast cancer xenograft; test: as above; conditions: 1 µM; 72 h; partner dose: 10 nM
Protocol: as §1

Compound | cell viability of combination (HCI01) | cell viability of combination (WHIM2)
COc1cc(Nc2ncc(F)c(Nc3ccc4c(n3)N(COP(=O)(O)O)C(=O)C(C)(C)O4)n2)cc(OC)c1OC [Fostamatinib (R788)] + CN(C)C/C=C/C(=O)Nc1cc2c(Nc3ccc(F)c(Cl)c3)ncnc2cc1O[C@H]1CCOC1 [Afatinib] | 64.2 | 41.3
Nc1ncn(C2OC(CO)C(O)C2O)c(=O)n1 (stereo not given) [5-Azacytidine] + CN(C)C/C=C/C(=O)Nc1cc2c(Nc3ccc(F)c(Cl)c3)ncnc2cc1O[C@H]1CCOC1 [Afatinib] | 53.5 | 48.9
CCCCc1oc2ccc(NS(C)(=O)=O)cc2c1C(=O)c1ccc(OCCCN(CCCC)CCCC)cc1.Cl [Dronedarone HCl] + CN(C)C/C=C/C(=O)Nc1cc2c(Nc3ccc(F)c(Cl)c3)ncnc2cc1O[C@H]1CCOC1 [Afatinib] | 54.4 | 52.5
CN1CCN(c2ccc(C(=O)/N=c3\[nH][nH]c4ccc(Cc5cc(F)cc(F)c5)cc34)c(NC3CCOCC3)c2)CC1 [Entrectinib] + CN(C)C/C=C/C(=O)Nc1cc2c(Nc3ccc(F)c(Cl)c3)ncnc2cc1O[C@H]1CCOC1 [Afatinib] | 57.5 | 38.5
CN(C)c1ccc(O)c2c1CC1CC3C(N(C)C)C(=O)C(C(N)=O)=C(O)C3(O)C(=O)C1=C2O.Cl (stereo not given) [Minocycline HCl] + CN(C)C/C=C/C(=O)Nc1cc2c(Nc3ccc(F)c(Cl)c3)ncnc2cc1O[C@H]1CCOC1 [Afatinib] | 66.6 | 49.9
CNC(=O)c1cc(Oc2ccc(NC(=O)Nc3ccc(Cl)c(C(F)(F)F)c3)cc2)ccn1.Cc1ccc(S(=O)(=O)O)cc1 [Sorafenib Tosylate] + CN(C)C/C=C/C(=O)Nc1cc2c(Nc3ccc(F)c(Cl)c3)ncnc2cc1O[C@H]1CCOC1 [Afatinib] | 46.6 | 42.4
COc1ccc(CN2CCN(C(c3ccc(F)cc3)c3ccc(F)cc3)CC2)c(OC)c1OC.Cl.Cl [Lomerizine HCl] + CN(C)C/C=C/C(=O)Nc1cc2c(Nc3ccc(F)c(Cl)c3)ncnc2cc1O[C@H]1CCOC1 [Afatinib] | 57.7 | 50.9
CCc1oc2ccccc2c1C(=O)c1cc(Br)c(O)c(Br)c1 [Benzbromarone] + CN(C)C/C=C/C(=O)Nc1cc2c(Nc3ccc(F)c(Cl)c3)ncnc2cc1O[C@H]1CCOC1 [Afatinib] | 56.3 | 48
CO[C@H]1C[C@@H]2CC[C@@H](C)[C@@](O)(O2)C(=O)C(=O)N2CCCC[C@H]2C(=O)O[C@H]([C@H](C)C[C@@H]2CC[C@@H](OC(=O)C(C)(CO)CO)[C@H](OC)C2)CC(=O)[C@H](C)/C=C(\C)[C@@H](O)[C@@H](OC)C(=O)[C@H](C)C[C@H](C)/C=C/C=C/C=C/1C [Temsirolimus] + CN(C)C/C=C/C(=O)Nc1cc2c(Nc3ccc(F)c(Cl)c3)ncnc2cc1O[C@H]1CCOC1 [Afatinib] | 45.9 | 44
Cc1ccc(C(=O)N(CCCN)C(c2nc3cc(Cl)ccc3c(=O)n2Cc2ccccc2)C(C)C)cc1 (stereo not given) + CN(C)C/C=C/C(=O)Nc1cc2c(Nc3ccc(F)c(Cl)c3)ncnc2cc1O[C@H]1CCOC1 [Afatinib] | 50.5 | 35.8

Reference: the supplement of paper PMC6992640
